Values joined by “and” are separate entries in the source; they are usually repeats but may differ in a detail not shown here. Equal values may be shown once. This is part of a sample that, as a whole, favours compounds with a hit. Of some 83,000 tested, about 20% had one in any assay.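 Interpretation: 100, growth as untreated; towards 0, rising growth inhibition; 0, no net growth; 0 to -100, cell death. Compounds scoring below 10 were considered active.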
Columns and labels:
Assay in all cases: NCI-60 one-dose screen, 48 h (100 = growth as untreated, 0 = no growth, -100 = all killed)
Conditions in all cases: 10 µM unless noted
[1] = system: NCI-H23 lung
[2] = system: NCI-H226 lung
[3] = system: NCI-H322M lung
[4] = system: HOP-62 NSCLC
[5] = system: NCI-H460 lung
[6] = system: HOP-92 NSCLC
[7] = system: NCI-H522 lung
[8] = system: A549/ATCC NSCLC
[9] = system: 786-0 renal
[10] = system: COLO 205 colon
[11] = system: DU-145 prostate
[12] = system: K-562 leukemia
[13] = system: MALME-3M melanoma
[14] = system: MDA-MB-231 breast
[15] = system: RXF 393 renal
[16] = system: SF-268 CNS
[17] = system: SF-295 CNS
[18] = system: SF-539 CNS
[19] = system: UACC-257 melanoma
[20] = system: M14 melanoma

Measured: growth

N=C(N)N1CCc2ccccc2C1
inactive: [1] 87.2% and 106% | [2] 97.6% and 108% | [3] 98.6% and 116% | [4] 93.1% and 96.8% | [5] 103% and 95.5% | [6] 156% | [7] 83.9% and 118% | [8] 81.9% and 96.9% | [9] 87.5% and 112% | [10] 100% and 106% | [11] 105% and 97.3% | [12] 71.4% and 108% | [13] 82% and 110% | [14] 99% and 103% | [15] 97.2% and 121% | [16] 98.9% and 97.3% | [17] 88% and 106% | [18] 104% and 96.8% | [19] 86.5% and 95.4% | [20] 93.2% and 108%

Cc1ccc([N+](=O)[O-])cc1Br
inactive: [1] 110% | [2] 98.4% | [3] 111% | [4] 89.4% | [5] 94.4% | [6] 106% | [7] 88% | [8] 77.6% | [9] 96.6% | [10] 99.9% | [11] 110% | [12] 86.3% | [13] 102% | [14] 104% | [15] 111% | [16] 104% | [17] 97.7% | [18] 91.7% | [19] 79.7% | [20] 95.1%

C/C=C(/C(=O)NC(N)=O)C(C)C
inactive: [1] 104% | [2] 116% | [3] 109% | [4] 111% | [5] 100% | [6] 94.5% | [7] 108% | [8] 97.7% | [9] 96.9% | [10] 97.5% | [11] 105% | [12] 109% | [13] 106% | [14] 114% | [15] 171% | [16] 87.2% | [17] 108% | [18] 115% | [19] 104% | [20] 93.9%

CCOP(=O)(OCC)/C(C#N)=C/c1c(C)[nH]c2ccccc12
inactive: [1] 103% | [2] 84% | [3] 107% | [4] 89.1% | [5] 101% | [6] 84% | [7] 87.1% | [8] 93.1% | [9] 106% | [10] 107% | [11] 107% | [12] 94.6% | [13] 105% | [14] 90.4% | [15] 108% | [16] 102% | [17] 95.1% | [18] 99% | [19] 92.6% | [20] 92.4%

CCOC(C)=N
inactive: [1] 105% | [2] 112% | [3] 146% | [4] 101% | [5] 114% | [6] 89.7% | [7] 87.3% | [8] 101% | [9] 100% | [10] 122% | [11] 118% | [12] 102% | [13] 177% | [14] 106% | [15] 114% | [16] 106% | [17] 121% | [18] 106% | [19] 104% | [20] 97.5%

OCCS
inactive: [1] 93.7% | [2] 98.8% | [3] 101% | [4] 97.3% | [5] 106% | [6] 95.2% | [7] 102% | [8] 95.1% | [9] 94.2% | [10] 107% | [11] 104% | [12] 91.4% | [13] 101% | [14] 99.3% | [15] 110% | [16] 99.5% | [17] 101% | [18] 100% | [19] 90.9% | [20] 97.6%

CCC(C)NC(=O)c1ccccc1C (stereo not given)
inactive: [1] 91.7% | [2] 93.6% | [3] 97.7% | [4] 92.1% | [5] 102% | [6] 84.5% | [7] 94.2% | [8] 100% | [9] 95.7% | [10] 103% | [11] 106% | [12] 129% | [13] 77.7% | [14] 104% | [15] 96% | [16] 101% | [17] 100% | [18] 96.6% | [19] 100% | [20] 95.3%

From PubChem BioAssay (NCI)
